This is part of a sample that, as a whole, favours compounds with a hit. Of some 83,000 tested, about 20% had one in any assay.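 Compound tested at a single concentration for 48 hours in 96-well plates; a percent growth value below 10 was scored as active.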 Values without a mark were called inactive. Activity calls are given as the source filed them.
Assays:
Assay in all cases: NCI-60 one-dose screen, 48 h (100 = growth as untreated, 0 = no growth, -100 = all killed)
Conditions in all cases: 10 µM unless noted
[1] = test system: NCI-H23 lung
[2] = test system: NCI-H226 lung
[3] = test system: NCI-H322M lung
[4] = test system: HOP-62 NSCLC
[5] = test system: NCI-H460 lung
[6] = test system: HOP-92 NSCLC
[7] = test system: NCI-H522 lung
[8] = test system: A549/ATCC NSCLC
[9] = test system: 786-0 renal
[10] = test system: COLO 205 colon
[11] = test system: DU-145 prostate
[12] = test system: K-562 leukemia
[13] = test system: MALME-3M melanoma
[14] = test system: MDA-MB-231 breast
[15] = test system: RXF 393 renal
[16] = test system: SF-268 CNS
[17] = test system: SF-295 CNS
[18] = test system: SF-539 CNS
[19] = test system: UACC-257 melanoma
[20] = test system: M14 melanoma

SMILES | growth [1] | growth [2] | growth [3] | growth [4] | growth [5] | growth [6] | growth [7] | growth [8] | growth [9] | growth [10] | growth [11] | growth [12] | growth [13] | growth [14] | growth [15] | growth [16] | growth [17] | growth [18] | growth [19] | growth [20]
Brc1ccc(-c2cc(-c3ccc4c(c3)OC=CO4)n[nH]2)s1 | 87.4% | 95.1% | 96.2% | 82% | 96.4% | 99.7% | 73.8% | 89.9% | 104% | 97.1% | 99.1% | 31.5% | 70.3% | 90.8% | 101% | 89% | 82.6% | 85.2% | 90.7% | 75.3%
COc1ccc2c(c1)c(-c1nn3cc(-c4ccncc4)nc3s1)cn2C | 88.7% | 88.6% | 85.4% | 67% | 53.1% | 11.6% | 68.9% | 98.7% | 93% | 81.5% | 93.9% | 28.4% | 89.9% | 77% | 83.2% | 79% | 75.3% | 84% | 116% | 107%
N#Cc1c(-c2cccs2)c(C#N)c(=O)n(Cc2nc3ccccc3[nH]2)c1N | 90.7% | 87% | 98.5% | 93.3% | 101% | 95.2% | 95.1% | 103% | 103% | 111% | 111% | 101% | 107% | 82.4% | 94.4% | 104% | 107% | 97.7% | 110% | 98.4%
CCN(CC)c1ccc(/C=N/NC(=O)c2ccc(S(N)(=O)=O)cc2)cc1 | 25.1% | 45.1% | 28.1% | 18.6% | 7.17% (active) | 72.3% | 18.7% | 26.1% | 9.66% (active) | 11.1% | 34.7% | 14.7% | 8.81% (active) | 38.3% | -6.07% (active) | 29.4% | 16% | 17% | 2.22% (active) | -1.23% (active)
COc1cc(OC)cc(-c2cc(-c3c[nH]c4ccccc34)nc(-c3c[nH]c4ccccc34)c2C#N)c1 | 104% | 87.3% | 105% | 96.3% | 103% | 95% | 92.1% | 98.5% | 105% | 110% | 101% | 93.2% | 108% | 101% | 108% | 100% | 101% | 94.2% | 112% | 95%
COc1cccc(N2CCN(C3=C(Cl)C(=O)c4ncccc4C3=O)CC2)c1 | 60.3% | 94.7% | 95.4% | 83.5% | 63% | 135% | 42.6% | 97.2% | 114% | 91.9% | 59.2% | 7.16% (active) | 61.6% | 85.1% | 64.5% | 84.1% | 110% | 93.8% | 70.2% | 81.7%
CN1CCN(CC#CCn2c3c(c4ccccc42)C[C@]2(C)[C@H]4CC=C5[C@@H]6CC(C)(C)CC[C@]6(C(=O)N6CCOCC6)CC[C@@]5(C)[C@]4(C)CC[C@H]2C3(C)C)CC1 | 74% | 85.7% | 94.9% | 91.7% | 17.6% | 22.5% | 97% | 41.9% | 76.3% | 87.3% | 64.8% | -23% (active) | 83.3% | 43.1% | 68.4% | 83.5% | 99.3% | 73.9% | 102% | 87.7%
NC(=S)n1c(=O)n(-c2cccc(C(F)(F)F)c2)c(=O)c2cc(-c3ccc(F)cc3F)ccc21 | -5.28% (active) | 9.53% (active) | 6.11% (active) | 1.42% (active) | 6.23% (active) | -29.9% (active) | -4.04% (active) | 7.29% (active) | 11.4% | 37.5% | 24.5% | 8.79% (active) | -17.5% (active) | -11.3% (active) | 0.891% (active) | 13.3% | -12% (active) | 17.2% | -7.03% (active) | 14.5%
CCOC(=O)c1c(NC(=O)c2ccc(C(F)(F)F)cc2)sc2c(CN3CCN(C)CC3)c(O)ccc12 | 56.4% | -6.63% (active) | 10.2% | -78.6% (active) | -70.7% (active) | 24.2% | -21.3% (active) | -74.8% (active) | -93.6% (active) | -67.5% (active) | -39.1% (active) | -57.5% (active) | -56.9% (active) | -43.3% (active) | -86% (active) | -49.5% (active) | -58% (active) | -89.7% (active) | -13.5% (active) | -26.1% (active)
CCOC(=O)c1ccc(NC2=C(Cl)C(=O)c3nc(C)ccc3C2=O)cc1 | 52% | 85.5% | 96.7% | 113% | 79.3% | 103% | 24.1% | 94.3% | 55.5% | 58.9% | 91% | 7.29% (active) | 11.7% | 77.4% | 45.6% | 70.8% | 65% | 54.3% | 44.2% | 52.4%
C=C(C=O)[C@@H]1CC[C@]2(C(=O)O)CC[C@]3(C)C(CC[C@@H]4[C@@](C)(CCC#N)[C@H](C(=C)C=O)CC[C@]43C)[C@@H]12 (stereo not given in full) | 17.6% | -16.4% (active) | 98.6% | 115% | 96.7% | 13.6% | 81.4% | 82.7% | 59.7% | 108% | 43.2% | 4.17% (active) | 5.28% (active) | 43.8% | 44% | 64.9% | 62.7% | 13.4% | 12.4% | 13.2%
Clc1cccc(/C=N/Nc2nc(N/N=C/c3cccc(Cl)c3)nc(N3CCCCC3)n2)c1 | 97.8% | 82% | 101% | 104% | 96.5% | 108% | 88.3% | 86.3% | 95.2% | 102% | 94.6% | 83% | 109% | 116% | 93.4% | 92% | 93% | 105% | 111% | 95.3%
CN1CCN(c2ccc(Nc3nc(NCCCNS(=O)(=O)c4ccc(C(F)(F)F)cc4)c4sccc4n3)cc2)CC1 | 2.34% (active) | 57.9% | -1.68% (active) | -49.1% (active) | -47.8% (active) | -55.9% (active) | -85.6% (active) | -12.1% (active) | -82.2% (active) | -76% (active) | -8.78% (active) | 5.24% (active) | -87.8% (active) | -60.1% (active) | -87% (active) | -53.3% (active) | -74.6% (active) | -92.6% (active) | -91.7% (active) | -80.5% (active)
CN(C)S(=O)(=O)c1ccc(-c2nc(C(Cl)Cl)nc3cc(-c4ccc(F)cc4)nn23)cc1 | -3.27% (active) | 45.4% | 31% | 9.75% (active) | 1.94% (active) | 14.6% | -16.5% (active) | 7.5% (active) | 72.6% | 2.25% (active) | 5.97% (active) | 8.44% (active) | -11.5% (active) | 1.26% (active) | -19.2% (active) | 19.4% | 21.8% | 31.7% | 52.4% | 1.95% (active)
